# Screening data: PubChem, National Center for Advancing Translational Sciences (NCATS)
# Only some compounds are listed: those with a hit (about 7.8% of all), similar ones and a draw of the others.
# Vaccinia mCherry – qHTS for Stage-Specific Inhibitors of Vaccinia Orthopoxvirus: mCherry Reporter Primary qHTS | Potency, µM (doses to about 36.5 µM), for inactives: top-dose activity change, negative = inhibition, usual class: inhibitors | 310,000 tested, 0.63% active | Vaccinia virus mCherry reporter infection, fluorescence; calls by dose curve; tested in A549 cells; note: potency is the fitted concentration of half-maximal effect; nearly all actives have a fitted effect of over 35% in size
# Marburg entry inh – qHTS for inhibitors of binding or entry into cells for Marburg Virus; Marburg virus pseudotyped entry inhibition, cell reporter; Potency, µM (top dose mostly 37.8 µM), for the others: at the highest dose activity change, negative = inhibition, usual class: inhibitors; 300,000 tested, 1.8% active; AID 540276, 2011; calls by dose curve; tested in HEK293 cells; note: potency is the fitted concentration of half-maximal effect
# HCMV inh – qHTS Assay for inhibitors of the human cytomegalovirus (HCMV). 410,000 tested, 4.5% active. HFF cells, HCMV-luciferase reporter, 72 h; stronger effect = lower value. activity change, negative = inhibition, % at 57.5 µM. AID 1259415, 2018; in the data active = activity change below about -60%; inconclusive = no clear call, values can overlap the other calls; inactive = above about -39%
#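 HFF cells seeded 16 h at 37C, treated with compounds, infected with luciferase-reporter HCMV at MOI 1 PFU/cell; luciferase read at 72 h post infection, normalized to buffer-only and Salinomycin controls.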
# VACV Venus inh – qHTS for Stage-Specific Inhibitors of Vaccinia Orthopoxvirus: Venus Reporter Primary qHTS. AID 720580, 2013. 330,000 tested, 0.46% active. Potency, µM (doses to about 36.5 µM), for the others: top-dose activity change, negative = inhibition, actives largely listed as inhibitors. Vaccinia virus Venus reporter expression, fluorescence; calls by dose curve; tested in A549 cells; note: potency is the fitted concentration of half-maximal effect; nearly all actives have a fitted effect of over 30% in size
# HCV inhibitor – qHTS Assay for Inhibitors of Hepatitis C Virus (HCV); 340,000 tested, 3.4% active; Potency, µM (highest dose often 41.8 µM), without a hit: at the highest dose activity change, negative = inhibition, actives largely listed as inhibitors; AID 651820, 2012; Huh7.5.1 HCVcc-Cre infection, luciferase reporter, 44 h; active = well fitted inhibition curve with a large enough effect; inconclusive = small, poorly fitted or top-dose-only effect, or another doubt; inactive = no such curve, though single readings can be large or run the other way; note: potency is the fitted concentration of half-maximal effect
#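 HCVcc-Cre virus at an moi near 0.5 was added right after compound to cells cultured 4 h from seeding (1,000 cells/well). Luciferase activity was determined 44 h later, 15 min after substrate addition at RT.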
# LASV entry inh – qHTS for Inhibitors of binding or entry into cells for Lassa Virus | Lassa virus pseudotype entry inhibition, cell reporter | 300,000 tested, 1.2% active | AID 540256, 2011 | Potency, µM (doses to about 37.9 µM), without a hit: top-dose activity change, negative = inhibition, hits mostly inhibitors; calls by dose curve; tested in HEK293 cells; note: potency is the fitted concentration of half-maximal effect; nearly all actives have a fitted effect of over 50% in size
# * marks the source's active call; other numbers are inactive results; i = inactive; u = inconclusive; x = no result given; ! = not confirmed by another sample; [ ] = dose if it differs, or a comment. % is set by controls: 0 for no effect and ±100 for the full control effect.
SMILES,Vaccinia mCherry,Marburg entry inh,HCMV inh,VACV Venus inh,HCV inhibitor,LASV entry inh
COc1ccccc1CNC(=O)CN(C)c1nn2c(=O)cc(C)nc2s1,-2.6%,-6.4%[46.1 µM],-0.3,-5.1%,x,-10.8%[46.1 µM]
O=C(/C=C/c1ccccc1)CC(O)(c1ccccc1)C(F)(F)F (stereo unspecified),-2.2%,u,-102.4*,-16.2%,u,u
COc1ccc(-c2csc3ncnc(Nc4cc(OC)cc(OC)c4)c23)cc1,-25.7%,x,-24.6,-10.1%,x,u
Cc1c(C(=O)N(CCO)C(C)C)cnn1-c1ncc2c(n1)-c1ccccc1CCC2,-0.6%,x,x,-7.6%,x,x
O=C(c1ccccc1)c1nn(-c2ccccc2)c(=O)cc1C(F)(F)F,x,u,-67.0*,-27.1%,u,u
COc1ccc(C(CNC(=O)c2cccc(S(=O)(=O)Nc3ccc(F)cc3)c2)N2CCCCC2)cc1 (stereo unspecified),x,x,-5.3,x,5.01µM*,x
Cc1ccc(-c2nc(CS(=O)CC(=O)N3CCN(c4ccc(F)cc4)CC3)c(C)o2)cc1 (stereo unspecified),-25.3%,u,-63.2*!,-28.8%,u,u
CCC(=NCc1ccc2c(c1)OCO2)c1c(O)n(C2CCCCC2)c(=O)[nH]c1=O,x,u,u,x,u,13µM*
C[C@]12CC(O)C3C(CCC4=CC(=O)CC[C@@]43C)C1CCC2c1csc(-c2ccccc2)n1 (stereo partly specified),-6.7%,x,-75.8*,-29.8%,u,x
Cc1ccc(Cl)cc1N1CCN(C(=O)c2cn(C)c3ccc(S(=O)(=O)N4CCCC4)cc3c2=O)CC1,-11.9%,-19.8%[46.1 µM],5.9,-21.4%,x,-2.8%[46.1 µM]
CCN(CC)C(=O)Oc1ccc(Br)c2ccccc12,-13.6%,u,-30.0,-0.8%,u,u
CC(C)CN1CCNC(=O)C1CC(=O)NCCc1cnn(-c2ccccc2)c1 (stereo unspecified),-0.4%,9.4%[46.1 µM],-1.7,-4.5%,-4.7%,9.7%
Cc1cc(C(=O)OC(C)C(=O)Nc2nc(-c3ccccc3)cs2)c(C)o1 (stereo unspecified),10.6%,u,-8.3,22.2%,u,13µM*
CCOc1ccc2nc(N3CCN(C(=O)CS(=O)(=O)c4ccc(F)cc4)CC3)sc2c1,-27.9%,x,u,u,x,u
Cc1ccc(C(=O)NCCN2CCN(C(=O)c3ccc(C)c(C)c3)CC2)cc1C,-14.7%,-10.6%[46.1 µM],-1.4,-5.7%,-25.4%,-3.0%[46.1 µM]
Cc1cc2c(=O)n(C)c(SCC(=O)Nc3ccccc3)nc2s1,4.1%,23.3%[46.1 µM],-61.3*,-1.0%,-18.6%,x
O=C(Nc1cccnc1Cl)c1cnn2c1NC(=C1CC1)C=C2C(F)F,-18.0%,x,x,-20.8%,x,x
Clc1ccc(/C(Cc2nc3ccccc3[nH]2)=N\Nc2ccccc2)cc1,u,u,-31.7,-6.8%,11.2µM*,u
COc1ccc(-n2nnnc2SCC(=O)N2C(C)CCCC2C)c(OC)c1 (stereo unspecified),-0.4%,-23.1%,-79.2*,-12.5%,5.7%,-8.0%
COc1ccc(CN2CC[C@H]3C=CC[C@@H](C(=O)NCc4cccnc4)[C@H]3C2=O)cc1OC,i,x,x,-3.7%,x,x
CCc1ccc(-c2nc(CSCC(=O)N3CCN(c4ccc(F)cc4)CC3)c(C)o2)cc1,u,6.6%[46.1 µM],-79.5*,u,x,20.9%[46.1 µM]
O=C1CCCC(=O)C1C(=O)c1ccc(C(F)(F)F)cc1[N+](=O)[O-],x,x,1.6,x,x,x
O=C(c1ccc2c(c1)N(Cc1ccccc1)C(=O)c1ccccc1S2(=O)=O)N1CCOCC1,-11.0%,-27.4%[46.1 µM],4.3,-8.8%,x,0.8%[46.1 µM]
C=C1CCC[C@]2(C)C[C@H]3OC(=O)C(CNC(C)CC)[C@H]3CC12 (stereo partly specified),x,x,36.3,x,4.4%,x
CCOC(=O)C1=C(N)N2C(=O)C(C)SC2=C(C(=O)OC)C1c1cccc(OC)c1 (stereo unspecified),x,x,-85.6*,x,6.3%,x
SMILES,Vaccinia mCherry,Marburg entry inh,HCMV inh,VACV Venus inh,HCV inhibitor,LASV entry inh
COc1cccc(-c2onc3ccc(C(=O)/C=C/N(C)C)cc23)c1,-28.9%,-9.1%[46.1 µM],9.8,-6.1%,-29.8%,4.4%[46.1 µM]
CCc1c(C)nc2nncn2c1Nc1cccc(C)c1,-9.0%,0.6%[46.1 µM],-39.7,-9.8%,x,-6.7%[46.1 µM]
Nc1ccc(N2CCN(CCCCN3C(=O)C4CCCN4C3=O)CC2)cc1 (stereo unspecified),i,3.16µM*,-10.7,-11.4%,-37.4%,14.5%
CCCCCC(=O)N/N=C(\C)c1ccc(NC(=O)c2ccco2)cc1,i,-7.2%,9.5,-22.0%,-15.8%,3.55µM*
N#CCc1ccnc2ccccc12,-24.7%,8.7%[46.1 µM],-24.3,18.2%,0.7%,-1.4%[46.1 µM]
Cc1ccc(-c2csc3ncnc(Nc4ccc(N5CCOCC5)cc4)c23)cc1,-11.2%,u,-89.5*,-21.5%,u,12.6µM*
Nc1[nH]c(=S)[nH]c(=O)c1N=O,12.7%,x,x,6.7%,x,x
Cn1c(SCC(=O)NCc2ccccc2)nc2ccccc21,-7.4%,21.3%,-100.1*,-7.3%,14.2%,9.6%
COc1ccc(NC(=O)c2oc3ccc(S(=O)(=O)N4CCCCC4)cc3c2C)cc1,-18.9%,x,-34.2,-19.4%,x,u
CCOC(=O)c1ccc(N2C(=O)c3[nH]nc(-c4ccc(C)cc4)c3C2c2cccc(F)c2)cc1 (stereo unspecified),u,u,-99.2*,-21.9%,x,u
O=c1[nH]c(Nc2ccc3c(c2)OCCO3)nnc1Cc1ccccc1,-9.3%,21.8%[46.1 µM],-73.2*,0.9%,-2.3%,-17.6%
Cc1ccccc1CN(c1ccc(C(=O)NCCC2=CCCCC2)cc1)S(C)(=O)=O,x,u,-2.8,x,-0.1%,16.4µM*
CCOC(=O)[C@]12Cc3ccccc3[C@H]1N(CCC(=O)OC)C(=O)c1cc(OC)ccc12,-7.5%,x,-99.4*,-12.2%,x,x
COc1ccc(N2CC(NC(=O)c3ccc(OC(C)C)cc3)CC2=O)cc1 (stereo unspecified),-9.9%[7.34 µM],x,11.2,-8.0%[7.34 µM],x,-4.9%[46.1 µM]
Clc1ccc(CNc2nc(CN3CCOCC3)nc3scc(-c4ccccc4)c23)cc1,u,20µM*,-20.5,u,u,u
COc1cc2c(cc1NC(=O)COc1ccccc1OC)oc1ccccc12,x,-25.4%,-21.3,x,u,1.3%
Oc1ccc2c3c1OC1c4oc5ccccc5c4C[C@@]4(O)[C@@H](C2)N(CC2CC2)CC[C@]314 (stereo partly specified),i,x,-61.4*,-11.8%,-5.4%,x
